Among the data in PubChem BioAssay (EPA / NIEHS) are outcome and AC50 values, retold here.

Assay [1] has as its target sheep Cyclooxygenase-2 (Cox2), PTGS2 (gene 443460) (UniProt P79208). Briefly: NVS_ENZ_oCOX2: NovaScreen (NVS) Enzymatic Assay for sheep Cyclooxygenase-2 (Cox2) (AID 2283231). In outline: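 Colorimetric absorbance read-out of COX activity, taken 0.66 hour post-dosing, using native protein from sheep placenta. Single-concentration duplicate screen (25 uM), then singleton concentration-response up to 50 uM for actives.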

Assay [2] concerns the target rat Catechol-O-Methyl Transferase (COMT), Comt (gene 24267) (UniProt P22734). Briefly: NVS_ENZ_rCOMT: NovaScreen (NVS) Enzymatic Assay for rat Catechol-O-Methyl Transferase (COMT) (AID 2283235). In outline:
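Rat dorsal striatum extract served as COMT source; product quantified by HPLC/spectrophotometry, read at 0 h after dosing. Primary single-concentration screen at 25 uM, followed by concentration series to a 50 uM maximum.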

The target of assay [3] is sheep Cyclooxygenase-1 (Cox1), PTGS1 (gene 443551) (UniProt P05979). The experiment in a line: NVS_ENZ_oCOX1: NovaScreen (NVS) Enzymatic Assay for sheep Cyclooxygenase-1 (Cox1) (AID 2283239).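 Further: actives reduce cyclooxygenase activity so potencies are for inhibitors.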 In outline:
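Native ovine seminal vesicle protein serves as enzyme source in this biochemical assay. Colorimetric signal is recorded 0.66 h after chemical addition, and decreases versus the DMSO control define activity.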

The target of assay [4] is bovine Dopamine Receptor (DR), Non-selective Binding, DRD1 (gene 281125) (UniProt Q95136). The experiment in a line: NVS_GPCR_bDR_NonSelective: NovaScreen (NVS) G Protein-Coupled Receptor Assay for bovine Dopamine Receptor (DR), Non-selective Binding (AID 2283241). In outline:
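Filter-based radioligand binding with bovine striatal membrane, incubated 1 h; DMSO as negative baseline. Initial duplicate single-point test at 25 uM preceded concentration series for actives.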

Assay [5] in a line: NVS_GPCR_bNPY_NonSelective: NovaScreen (NVS) G Protein-Coupled Receptor Assay for bovine Neuropeptide Y (NPY) Receptor, Non-selective Binding (AID 2283245). In outline: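 Displacement of radioligand from bovine hippocampal membrane receptors, read by filtration and scintillation counting after 1 hour. Concentration-response to a top of 50 uM followed a 25 uM duplicate primary screen. Loss of signal versus DMSO.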

Assay [6] relates to guinea pig Muscarinic, Peripheral (Mperiperal) Receptor, Non-selective Binding, gene 100379235. The experiment in a line: NVS_GPCR_gMPeripheral_NonSelective: NovaScreen (NVS) G Protein-Coupled Receptor Assay for guinea pig Muscarinic, Peripheral (Mperiperal) Receptor, Non-selective Binding (AID 2283250). In outline: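 Screened in duplicate at 25 uM, hits retested in concentration series to 50 uM max, using bladder membrane radioligand displacement from guinea pig. Filtration and scintillation counting 1 h post-dose, fitted relative to DMSO.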

Assay [7] deals with human Serotonin, 5-Hydroxytryptamine Receptor 5A (5HT5A), HTR5A (gene 3361) (UniProt P47898). The experiment in a line: NVS_GPCR_h5HT5A: NovaScreen (NVS) G Protein-Coupled Receptor Assay for human Serotonin, 5-Hydroxytryptamine Receptor 5A (5HT5A) (AID 2283251). In outline:
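Membranes from HEK293 cells, radioligand binding read by filtration and scintillation after 1 h. Single-concentration duplicate testing at 25 uM, then concentration-response for actives; positive-direction fitting relative to DMSO.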

Assay [8] has as its target human Serotonin, 5-Hydroxytryptamine Receptor 6 (5HT6), HTR6 (gene 3362) (UniProt P50406). Briefly: NVS_GPCR_h5HT6: NovaScreen (NVS) G Protein-Coupled Receptor Assay for human Serotonin, 5-Hydroxytryptamine Receptor 6 (5HT6) (AID 2283253). In outline:
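Filter scintillation counting of radioligand displacement from HEK293-expressed 5HT6, 1 hour post-dose, with loss of signal relative to DMSO. Single 25 uM duplicates first, with concentration series for confirmation.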

Assay [9] deals with human Adenosine A1 Receptor (AdoRA1), ADORA1 (gene 134) (UniProt P30542). The experiment in a line: NVS_GPCR_hAdoRA1: NovaScreen (NVS) G Protein-Coupled Receptor Assay for human Adenosine A1 Receptor (AdoRA1) (AID 2283254). In outline:
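Membranes from human cortical tissue were incubated with radioligand and test chemical for 1 hour, then filtered and counted. Activity was taken as signal loss relative to DMSO, screened at 25 uM in duplicate before concentration-response follow-up.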

Assay [10] addresses human Serotonin, 5-Hydroxytryptamine Receptor 7 (5HT7), HTR7 (gene 3363) (UniProt P34969). Briefly: NVS_GPCR_h5HT7: NovaScreen (NVS) G Protein-Coupled Receptor Assay for human Serotonin, 5-Hydroxytryptamine Receptor 7 (5HT7) (AID 2283255).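 Further: hits reduce specific radioligand binding relative to DMSO.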 In outline: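 Filter-bound radioactivity counted after 1 h, with loss of specific radioligand binding fitted against DMSO. Membrane protein came from CHO cells expressing human 5HT7. Chemicals were tested first at 25 uM in duplicate, then in concentration series if active.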

Assay [11] deals with human Adenosine A2a Receptor (AdoRA2a), ADORA2A (gene 135) (UniProt P29274). The experiment in a line: NVS_GPCR_hAdoRA2a: NovaScreen (NVS) G Protein-Coupled Receptor Assay for human Adenosine A2a Receptor (AdoRA2a) (AID 2283256). In outline: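 Compounds screened in duplicate at 25 uM, with actives followed up in concentration series, for displacement of a radioligand from HEK293-derived receptor protein. Bound counts read by filter scintillation at 1.5 hours, DMSO as baseline.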

The target of assay [12] is Adenosine receptor A1 (Bos taurus) (UniProt P28190). Briefly: NVS_GPCR_bAdoR_NonSelective: NovaScreen (NVS) G Protein-Coupled Receptor Assay for bovine Adenosine Receptor (AdoR), Non-selective Binding (AID 2283244). In outline:
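Cell-free binding with membranes from bovine striatum: radioligand displaced by test chemical, read after 1 h by filtration and scintillation. Single-point 25 uM duplicate primary, 50 uM top concentration in follow-up curves, DMSO baseline.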

The target of assay [13] is human Serotonin, 5-Hydroxytryptamine Receptor 2A (5HT2A), HTR2A (gene 3356) (UniProt P28223). The experiment in a line: NVS_GPCR_h5HT2A: NovaScreen (NVS) G Protein-Coupled Receptor Assay for human Serotonin, 5-Hydroxytryptamine Receptor 2A (5HT2A) (AID 2283249). In outline: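 Radioligand displacement on human cortex tissue extract, counted by filtration and scintillation 1.5 h post-dosing. Initial single-concentration screen at 25 uM in duplicate, concentration series in follow-up; DMSO as baseline.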

Assay [14] deals with rat Constitutive Nitric Oxide Synthase (CNOS), Nos1 (gene 24598) (UniProt P29476). Briefly: NVS_ENZ_rCNOS: NovaScreen (NVS) Enzymatic Assay for rat Constitutive Nitric Oxide Synthase (CNOS) (AID 2283236). In outline:
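Single 25 uM duplicate screen, then concentration series to 50 uM for chemicals meeting threshold. Rat brain membrane-derived CNOS activity detected radiometrically by filtration and scintillation counting, 1 h after compound addition; DMSO as baseline.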

Assay [15] concerns the target human Adrenergic, Alpha 2A Receptor (Adra2A), ADRA2A (gene 150) (UniProt P08913). The experiment in a line: NVS_GPCR_hAdra2A: NovaScreen (NVS) G Protein-Coupled Receptor Assay for human Adrenergic, Alpha 2A Receptor (Adra2A) (AID 2283257). In outline: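 Displacement of a specific radioligand from HT29 membrane protein was counted by filter scintillation after 1 h. Compounds were screened in duplicate at 25 uM, and actives were retested in concentration series. Fitting was positive-direction against DMSO.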

Assay [16] concerns bovine Angiotensin II Receptor Type 2 (AT2), gene 407157. Briefly: NVS_GPCR_bAT2: NovaScreen (NVS) G Protein-Coupled Receptor Assay for bovine Angiotensin II Receptor Type 2 (AT2) (AID 2283240). In outline: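 Radioligand displacement on bovine cerebellar membranes, 1 hour incubation, filter-based scintillation counting; loss of signal vs DMSO. Duplicate single-point screen at 25 uM, then concentration-response to 50 uM maximum.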

The test system of assay [17] is guinea pig Leukotriene B4 Receptor (LTB4), gene 100379538. Briefly: NVS_GPCR_gLTB4: NovaScreen (NVS) G Protein-Coupled Receptor Assay for guinea pig Leukotriene B4 Receptor (LTB4) (AID 2283247). In outline: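 Membranes from guinea pig spleen incubated 2 h with radioligand and compound; bound counts measured by filtration and scintillation. Screened first at 25 uM in duplicate, then actives titrated to a 50 uM top concentration relative to DMSO.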

Records with an inconclusive call do not appear. The source made the active and inactive calls. How the source made its calls: active means hit-call score of the fitted dose curve at least 0.9, where 1 is the maximum; inconclusive means response in the unintended direction; inactive means score below 0.9.

Chain of human Serotonin, 5-Hydroxytryptamine Receptor 5A (5HT5A), HTR5A (gene 3361) (P47898 whole entry, looked up): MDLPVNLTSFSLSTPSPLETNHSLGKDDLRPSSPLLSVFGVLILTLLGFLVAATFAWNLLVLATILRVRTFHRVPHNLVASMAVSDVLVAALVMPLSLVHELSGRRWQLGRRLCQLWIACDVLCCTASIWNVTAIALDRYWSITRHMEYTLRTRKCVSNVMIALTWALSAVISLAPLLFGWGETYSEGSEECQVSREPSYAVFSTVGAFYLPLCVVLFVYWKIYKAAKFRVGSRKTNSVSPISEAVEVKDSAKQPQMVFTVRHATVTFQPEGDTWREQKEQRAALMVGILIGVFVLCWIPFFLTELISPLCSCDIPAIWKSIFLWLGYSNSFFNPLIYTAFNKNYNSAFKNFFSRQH
Chain of rat Catechol-O-Methyl Transferase (COMT), Comt (gene 24267) (P22734 whole entry, looked up): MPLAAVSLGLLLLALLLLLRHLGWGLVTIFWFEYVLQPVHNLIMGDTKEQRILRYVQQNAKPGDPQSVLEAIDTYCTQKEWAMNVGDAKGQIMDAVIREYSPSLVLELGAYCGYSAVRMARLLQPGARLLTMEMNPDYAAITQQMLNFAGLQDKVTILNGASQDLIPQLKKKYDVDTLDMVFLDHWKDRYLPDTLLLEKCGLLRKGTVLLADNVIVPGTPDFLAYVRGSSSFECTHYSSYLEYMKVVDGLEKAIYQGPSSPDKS
Chain of rat Constitutive Nitric Oxide Synthase (CNOS), Nos1 (gene 24598) (P29476 whole entry, looked up): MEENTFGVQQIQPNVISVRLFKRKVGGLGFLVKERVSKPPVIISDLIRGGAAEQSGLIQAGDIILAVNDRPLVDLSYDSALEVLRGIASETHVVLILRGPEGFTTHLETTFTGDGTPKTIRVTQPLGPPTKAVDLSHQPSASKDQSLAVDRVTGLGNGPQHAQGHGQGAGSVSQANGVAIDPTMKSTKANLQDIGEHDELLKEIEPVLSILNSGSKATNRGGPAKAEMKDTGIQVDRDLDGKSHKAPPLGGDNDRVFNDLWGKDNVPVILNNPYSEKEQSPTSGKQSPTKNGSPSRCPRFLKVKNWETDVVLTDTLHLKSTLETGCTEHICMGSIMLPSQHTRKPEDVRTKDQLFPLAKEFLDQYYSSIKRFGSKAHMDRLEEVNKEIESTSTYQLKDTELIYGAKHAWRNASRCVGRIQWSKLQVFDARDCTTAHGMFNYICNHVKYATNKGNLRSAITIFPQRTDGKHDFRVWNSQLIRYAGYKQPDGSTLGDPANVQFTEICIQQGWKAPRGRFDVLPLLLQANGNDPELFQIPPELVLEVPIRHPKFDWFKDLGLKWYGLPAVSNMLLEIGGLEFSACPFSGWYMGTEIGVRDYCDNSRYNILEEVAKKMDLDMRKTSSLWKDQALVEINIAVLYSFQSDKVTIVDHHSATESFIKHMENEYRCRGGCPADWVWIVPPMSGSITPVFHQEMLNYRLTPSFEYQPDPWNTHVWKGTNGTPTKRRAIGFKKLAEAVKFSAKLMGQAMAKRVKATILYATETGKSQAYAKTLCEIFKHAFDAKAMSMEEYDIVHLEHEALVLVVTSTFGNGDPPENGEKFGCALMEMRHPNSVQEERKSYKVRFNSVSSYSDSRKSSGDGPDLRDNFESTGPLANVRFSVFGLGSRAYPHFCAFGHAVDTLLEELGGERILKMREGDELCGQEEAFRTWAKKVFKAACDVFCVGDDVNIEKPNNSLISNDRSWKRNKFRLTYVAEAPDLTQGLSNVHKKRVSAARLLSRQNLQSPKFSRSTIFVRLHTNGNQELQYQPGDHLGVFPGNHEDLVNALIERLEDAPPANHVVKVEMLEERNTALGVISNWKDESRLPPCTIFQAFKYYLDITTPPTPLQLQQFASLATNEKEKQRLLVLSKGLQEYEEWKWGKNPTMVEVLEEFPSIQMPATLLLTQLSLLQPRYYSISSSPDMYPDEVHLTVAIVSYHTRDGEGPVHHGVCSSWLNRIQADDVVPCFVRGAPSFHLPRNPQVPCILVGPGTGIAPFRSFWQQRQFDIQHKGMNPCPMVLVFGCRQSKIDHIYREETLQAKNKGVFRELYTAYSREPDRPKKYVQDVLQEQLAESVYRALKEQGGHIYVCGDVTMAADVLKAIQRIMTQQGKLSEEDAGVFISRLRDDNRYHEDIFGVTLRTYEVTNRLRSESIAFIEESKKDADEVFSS
Chain of human Adenosine A2a Receptor (AdoRA2a), ADORA2A (gene 135) (P29274 whole entry, looked up): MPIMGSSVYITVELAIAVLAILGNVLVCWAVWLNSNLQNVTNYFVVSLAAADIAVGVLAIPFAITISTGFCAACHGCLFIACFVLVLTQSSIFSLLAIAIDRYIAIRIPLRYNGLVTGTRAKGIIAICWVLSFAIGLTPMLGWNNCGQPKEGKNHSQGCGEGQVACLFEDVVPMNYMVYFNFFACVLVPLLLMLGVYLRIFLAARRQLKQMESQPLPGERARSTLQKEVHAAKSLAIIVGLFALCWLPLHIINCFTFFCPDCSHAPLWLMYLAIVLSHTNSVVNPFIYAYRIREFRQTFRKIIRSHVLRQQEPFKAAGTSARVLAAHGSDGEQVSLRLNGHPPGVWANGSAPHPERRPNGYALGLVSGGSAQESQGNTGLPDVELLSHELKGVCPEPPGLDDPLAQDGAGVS
Chain of sheep Cyclooxygenase-1 (Cox1), PTGS1 (gene 443551) (P05979 whole entry, looked up): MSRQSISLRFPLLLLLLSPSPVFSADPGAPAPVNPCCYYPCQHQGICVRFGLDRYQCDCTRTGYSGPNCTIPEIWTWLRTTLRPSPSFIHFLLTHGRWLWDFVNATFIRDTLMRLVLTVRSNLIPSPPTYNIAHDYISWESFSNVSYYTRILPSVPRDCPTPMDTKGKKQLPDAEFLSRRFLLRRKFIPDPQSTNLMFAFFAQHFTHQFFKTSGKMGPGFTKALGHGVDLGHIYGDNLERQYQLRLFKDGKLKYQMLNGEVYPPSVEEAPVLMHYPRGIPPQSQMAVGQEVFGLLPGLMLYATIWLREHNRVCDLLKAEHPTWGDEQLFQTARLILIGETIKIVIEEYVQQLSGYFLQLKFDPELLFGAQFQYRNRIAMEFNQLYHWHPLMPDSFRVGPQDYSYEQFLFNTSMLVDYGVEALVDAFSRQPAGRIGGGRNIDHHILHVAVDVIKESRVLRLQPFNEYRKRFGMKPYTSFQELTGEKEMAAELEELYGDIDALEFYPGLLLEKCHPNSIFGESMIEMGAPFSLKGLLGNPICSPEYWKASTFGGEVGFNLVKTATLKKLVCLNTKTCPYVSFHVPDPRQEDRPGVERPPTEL
Chain of sheep Cyclooxygenase-2 (Cox2), PTGS2 (gene 443460) (P79208 whole entry, looked up): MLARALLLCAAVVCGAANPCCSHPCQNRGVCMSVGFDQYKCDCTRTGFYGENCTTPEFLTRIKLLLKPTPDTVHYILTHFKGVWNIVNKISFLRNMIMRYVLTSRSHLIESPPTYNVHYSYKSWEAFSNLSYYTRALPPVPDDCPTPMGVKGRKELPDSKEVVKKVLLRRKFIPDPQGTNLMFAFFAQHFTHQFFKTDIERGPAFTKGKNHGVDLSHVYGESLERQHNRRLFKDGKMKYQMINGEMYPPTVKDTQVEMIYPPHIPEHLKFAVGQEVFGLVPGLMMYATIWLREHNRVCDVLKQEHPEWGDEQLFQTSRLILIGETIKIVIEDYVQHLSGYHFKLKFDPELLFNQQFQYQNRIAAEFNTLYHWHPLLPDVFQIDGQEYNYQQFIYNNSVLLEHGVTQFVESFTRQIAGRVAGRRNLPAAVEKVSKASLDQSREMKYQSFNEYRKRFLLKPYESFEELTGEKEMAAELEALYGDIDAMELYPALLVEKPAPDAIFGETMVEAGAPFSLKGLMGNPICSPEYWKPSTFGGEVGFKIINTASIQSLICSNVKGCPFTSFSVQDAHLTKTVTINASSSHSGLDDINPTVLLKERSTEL
Chain of human Serotonin, 5-Hydroxytryptamine Receptor 7 (5HT7), HTR7 (gene 3363) (P34969 whole entry, looked up): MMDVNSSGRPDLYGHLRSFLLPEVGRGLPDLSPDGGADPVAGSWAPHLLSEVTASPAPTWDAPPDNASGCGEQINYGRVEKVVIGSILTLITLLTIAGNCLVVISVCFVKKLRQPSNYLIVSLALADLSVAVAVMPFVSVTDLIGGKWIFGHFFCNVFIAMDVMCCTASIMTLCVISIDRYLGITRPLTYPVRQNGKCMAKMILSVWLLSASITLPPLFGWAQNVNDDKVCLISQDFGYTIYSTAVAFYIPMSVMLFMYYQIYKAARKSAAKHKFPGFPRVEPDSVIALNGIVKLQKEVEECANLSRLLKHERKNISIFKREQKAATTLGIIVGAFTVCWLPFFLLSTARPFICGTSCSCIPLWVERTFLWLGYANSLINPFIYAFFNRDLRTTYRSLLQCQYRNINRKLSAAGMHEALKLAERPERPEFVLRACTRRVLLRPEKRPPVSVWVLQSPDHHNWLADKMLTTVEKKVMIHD
Chain of human Serotonin, 5-Hydroxytryptamine Receptor 2A (5HT2A), HTR2A (gene 3356) (P28223 whole entry, looked up): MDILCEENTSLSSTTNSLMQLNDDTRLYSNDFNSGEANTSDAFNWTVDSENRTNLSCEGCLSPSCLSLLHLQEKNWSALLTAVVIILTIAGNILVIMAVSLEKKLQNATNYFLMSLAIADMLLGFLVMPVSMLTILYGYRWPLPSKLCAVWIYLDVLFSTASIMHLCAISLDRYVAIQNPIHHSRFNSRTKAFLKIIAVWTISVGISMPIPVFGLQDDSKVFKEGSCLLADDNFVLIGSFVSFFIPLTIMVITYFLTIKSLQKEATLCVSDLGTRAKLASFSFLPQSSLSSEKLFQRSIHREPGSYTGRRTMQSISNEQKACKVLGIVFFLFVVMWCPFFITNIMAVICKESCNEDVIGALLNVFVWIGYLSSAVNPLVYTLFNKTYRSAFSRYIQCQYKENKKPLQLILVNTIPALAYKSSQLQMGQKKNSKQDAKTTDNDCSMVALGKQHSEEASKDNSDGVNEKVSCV
Chain of human Adenosine A1 Receptor (AdoRA1), ADORA1 (gene 134) (P30542 whole entry, looked up): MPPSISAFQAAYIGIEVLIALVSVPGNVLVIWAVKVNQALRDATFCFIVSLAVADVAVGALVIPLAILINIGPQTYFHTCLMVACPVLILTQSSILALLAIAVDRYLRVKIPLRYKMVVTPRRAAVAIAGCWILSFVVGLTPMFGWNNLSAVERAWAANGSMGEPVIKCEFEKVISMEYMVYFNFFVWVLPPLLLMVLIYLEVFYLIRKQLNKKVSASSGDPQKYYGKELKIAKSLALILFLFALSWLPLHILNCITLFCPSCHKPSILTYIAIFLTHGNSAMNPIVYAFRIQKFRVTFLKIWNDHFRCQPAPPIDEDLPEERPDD

For the compound `Oc1ccccc1O`, the result in assay [1] and in assay [2] was inactive.
Turning to `O=[Si]=O`, the result in [3] was inactive.
Take `CCN(CC)CCOc1ccc(C(=C(Cl)c2ccccc2)c2ccccc2)cc1`: the AC50 in assay [3] is 4.39 µM (active); in assay [4] it was 14.2 µM (active); in assay [5], 30 µM (active); in assay [6], 4.82 µM (active); in assay [7], 1.46 µM (active); in assay [8], 5.6 µM (active). Besides, the results for the AC50 in assay [9], in assay [10] and in assay [11] were 11 µM (active), 3.31 µM (active) and 11.6 µM (active) [middle of 4 runs], respectively.
Consider `CN(C)C(=O)NC1(c2ccccc2)CCN(CCC[C@]2(c3ccc(Cl)c(Cl)c3)CCCN(C(=O)c3ccccc3)C2)CC1`, for which the values for the AC50 in assay [1], in [4] and in assay [6] were 4.73 µM (active), 1.3 µM (active) and 5.86 µM (active), respectively. Also, the call in [12], in assay [5], in assay [13], in assay [7] and in assay [10] was inactive.
As to `CCC(C)N(C)C(=O)c1cc2ccccc2c(-c2ccccc2Cl)n1` (stereo not given), the outcome in assay [14] and in [13] was inactive. The AC50 was 15.9 µM (active) in assay [7], 6.11 µM (active) in [9] and 7.37 µM (active) in [11].
Turning to `O=C(O)c1[nH]n(-c2ccc(S(=O)(=O)O)cc2)c(=O)c1N=Nc1ccc(S(=O)(=O)O)cc1`, the AC50 in assay [14] was 9.33 µM (active). Besides, the call in assay [7] and in assay [10] was inactive.
In the case of `O=NO`, the compound was called inactive in assay [1].
Take `Nc1nc(=S)c2[nH]cnc2[nH]1`: in assay [3], the half-maximal activity concentration (AC50) is 2.25 µM (active).
On to `Cc1occc(=O)c1O`, for which, in assay [1], the AC50 was 17.6 µM (active). Moreover, the compound was classed as inactive in assay [13].
Consider `COC(=O)[C@H]1[C@H]2C[C@@H]3c4[nH]c5cc(OC)ccc5c4CCN3C[C@H]2C[C@@H](OC(=O)c2cc(OC)c(OC)c(OC)c2)[C@@H]1OC`, for which the AC50 in assay [3] is 19.5 µM (active).
For `O=C1c2c(O)cccc2Cc2cccc(O)c21`, the AC50 in [1] is 6.81 µM (active); in assay [2] it was 12.1 µM (active); in assay [14], 5.47 µM (active); in assay [3] it was 3.2 µM (active).
As to `CC(=O)OCC(COC(C)=O)OC(C)=O`, the outcome in assay [2] was inactive.
With `CSc1ccc(Oc2ccc(S(N)(=O)=O)cc2CN(C)C)cc1C`, in assay [3], the result was inactive. Besides, the AC50 in assay [13] is 13.4 µM (active); in assay [7], 7.53 µM (active); in assay [8], 2.79 µM (active); in [10], 12.5 µM (active); in assay [15] it was 263 nM (active).
As for `C/C=C/c1ccc(OC)cc1`, the outcome in [1] was inactive.
For the compound `CCc1nc(N)nc(N)c1-c1ccc(Cl)cc1`, the call in [1], in [6] and in assay [7] was inactive. Moreover, the AC50 in [10] was 4.76 µM (active); in assay [15], 4810 nM (active).
In the case of `Cn1cnc2c1c(=O)[nH]c(=O)n2C`, the compound was called inactive in assay [3].
Consider `CC(=O)S[C@H](C(=O)N[C@H]1Cc2ccccc2[C@H]2CCC[C@@H](C(=O)O)N2C1=O)C(C)C`, for which the outcome in assay [14] and in assay [3] was inactive.
For `Oc1ccc(O)cc1`, the compound was called inactive in [3].
On to `NC(=Nc1ccccc1)Nc1ccccc1`, for which the compound was called inactive in assay [3] and in assay [6]. For the same compound, in assay [10], the half-maximal activity concentration (AC50) was 11.8 µM (active).
Regarding `O=C(NS(=O)(=O)/C=C/c1cccs1)c1ccc(F)cc1Br`, the AC50 in assay [16] was 14.5 µM (active).
Consider `C#CC(O)C(CC)CCCC` (stereo not given), for which the result in assay [3] was inactive. In addition, in assay [17], the AC50 is 2.8 µM (active).

As usually defined, the AC50 is the concentration at which the activity in the assay is half-maximal.
